Source: PubChem BioAssay
Tau fibril FP = blocks human tau fibril formation measured by polarization; K18 P301L tau heparin fibrillization, Alexa594 FP, 6 h; 280,000 compounds, 0.39% hits; Potency, µM (doses to about 57.7 µM), for the others: at the highest dose activity, negative = inhibition, hits mostly inhibitors; P10636; note: potency is the fitted concentration of half-maximal effect; nearly all actives have a fitted effect of over 55% in size
Target sequence (P10636 561-689 P618L limits assumed): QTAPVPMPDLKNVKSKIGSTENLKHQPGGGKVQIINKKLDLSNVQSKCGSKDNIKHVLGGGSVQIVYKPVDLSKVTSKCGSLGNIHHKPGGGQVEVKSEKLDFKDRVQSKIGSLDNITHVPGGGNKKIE
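Quantitative HTS format: compounds meet 15 uM recombinant K18 P301L tau and Alexa 594-tau tracer in 100 mM sodium acetate pH 7; 20 uM heparin triggers fibrillization at 37 C over 6 hr; FP gives the signal.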
Sfp inh = inhibitors of Bacillus subtilis Sfp phosphopantetheinyl transferase. 310,000 compounds, 3.5% hits. Q9F4F7. Potency, µM, without a hit: largest response in the series, negative = inhibition, hits mostly inhibitors. Biochemical Sfp PPTase activity, qHTS. AID 1490;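 note: the enzyme is Sfp with the accession as filed and its product quenches rhodamine fluorescence; potency is the fitted concentration of half-maximal effect; 0% = enzyme reaction without inhibitor and -100% = no enzyme wells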
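Reaction rates are the 30-min fluorescence difference (ex 525, em 598 nm) in wells containing 15 nM Sfp, 5 uM rhodamine-CoA and 12.5 uM BHQ-2-YbbR at pH 7.6 with 10 mM MgCl2.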
Coupling enz = inhibits coupling enzyme system, counter-screen for aldolase hits; coupling enzyme system counterscreen, AmpLite Red fluorescence; activity change, negative = inhibition, % at 58.2 µM, hits read low; 290,000 compounds, 0.67% hits; in the data active = activity change below about -30%
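Counterscreen of the coupled detection system alone, without aldolase: glyceraldehyde-3-phosphate coupling enzymes plus AmpLite Red readout. Compounds at 57.5 uM final, 10 min RT preincubation, 20 min RT reaction, fluorescence 525/598 nm.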
Tau ThT inhib = blocks human tau fibril formation measured by thioflavin T | recombinant tau K18 P301L, heparin-induced fibrillization, ThT fluorescence | Potency, µM (titrated, usually from 57.4 µM), without a hit: at the highest dose activity, negative = inhibition, usual class: inhibitors | 270,000 compounds, 2.1% hits | AID 1460; note: potency is the fitted concentration of half-maximal effect; nearly all actives have a fitted effect of over 55% in size
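In this qHTS, human K18 P301L tau is incubated with compound and heparin for 6 hr at 37 C, and Thioflavin T fluorescence then reports fibril load.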
Tau fluor counter = counter-screen for tau fibril formation inhibitors; tau K18 P301L Alexa594 fluorescence, heparin fibrillization; Potency, µM (titrated, usually from 57.7 µM), for the others: at the top dose activity change, negative = decrease; 280,000 compounds, 0.93% hits; AID 1463; note: potency is the fitted concentration of half-maximal effect; nearly all actives have a fitted effect of over 55% in size
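Human tau K18 P301L (15 uM unlabeled, 0.24 uM Alexa 594-labeled) in 100 mM sodium acetate pH 7 with 20 uM heparin, 6 hr at 37 C. ThT 30 uM added, 1 hr ambient; Alexa 594 FP and total fluorescence read at 555/632 nm.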
JMJD2E inh = blocks human JMJD2E demethylase activity. B2RXH2. JMJD2E catalytic domain, FDH-coupled NADH fluorescence (FDH is formaldehyde dehydrogenase). Potency, µM (series often up to 57.1 µM), inactives show top-dose activity change, negative = inhibition, usual class: inhibitors. 230,000 compounds, 1.6% hits. AID 2147; active = well fitted inhibition curve with a large enough effect, not every such curve was filed as active; inconclusive = small, poorly fitted or top-dose-only effect, or another doubt; inactive = no such curve, though single readings can be large or run the other way;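 note: potency is the fitted concentration of half-maximal effect; 0% = wells with enzyme and -100% = buffer wells without enzyme; nearly all actives have a fitted effect of over 50% in size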
Target sequence (B2RXH2 1-337 limits assumed): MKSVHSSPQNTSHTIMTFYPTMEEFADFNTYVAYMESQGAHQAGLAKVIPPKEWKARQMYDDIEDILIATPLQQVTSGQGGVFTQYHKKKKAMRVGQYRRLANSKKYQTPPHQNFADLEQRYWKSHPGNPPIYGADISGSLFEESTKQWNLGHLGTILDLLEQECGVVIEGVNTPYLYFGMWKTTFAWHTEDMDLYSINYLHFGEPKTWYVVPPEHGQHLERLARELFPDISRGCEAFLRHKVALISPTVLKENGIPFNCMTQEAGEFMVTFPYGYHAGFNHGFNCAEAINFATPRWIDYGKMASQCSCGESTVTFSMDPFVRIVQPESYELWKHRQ
* marks the source's active call; other numbers are inactive results; u = inconclusive; x = no result shown; ! = not active in a repeat; [ ] = another dose, or the depositor's remark. A selection: hits, their analogues and other compounds. The true share with any hit is near 5.3%. Unless noted, calls come from the whole dose curve; as a rule, active = well fitted curve in the direction sought with a large enough effect; inconclusive = small, poorly fitted or top-dose-only effect, or another doubt; inactive = no such curve, though single readings can be large; an effect the other way counts as inactive or inconclusive. Unless noted, % is set by controls: 0 for no effect and ±100 for the full control effect.

SMILES | Tau fibril FP | Sfp inh | Coupling enz | Tau ThT inhib | Tau fluor counter | JMJD2E inh
O=C(O)c1cccc(N/N=C/c2cccnc2)c1 | 6% | 23% | -1 | u | 1% | -4%
NC(N)=N/N=C/c1ccc(OCc2ccccc2)c(OCc2ccccc2)c1 | x | 56µM* | -1 | x | x | x
Cc1ccc(/C=C2/NC(=O)N(Cc3ccccc3)C2=O)s1 | 2% | 50µM* | 2 | -11% | -11% | -20%
CCN(CC)C(=O)c1cccnc1 | x | 27% | x | x | x | x
CCc1ccc(C2CC(=O)N(c3cccc(F)c3)C3=C2C(=O)OC3)cc1 (centres undefined) | 2% | 15% | -1 | -1% | -3% | -11%
Cc1nn(Cc2ccccc2)c(Cl)c1/C=C1\NC(=S)NC1=O | 1% | 40µM* | 2 | -16% | -5% | u
CC1(OC(=O)CCc2ccccc2)C(=O)C=C2C=C(c3ccc(C#N)cc3)N(Cc3ccccc3)C=C2C1=O (centres undefined) | u | u | -10 | 8.9µM*! | -3%[11.6 µM] | 16µM*
CCCc1ccc(Oc2c(-c3ccc(O)c(C)c3O)n[nH]c2C)cc1 | u | 27% | 0 | 28µM* | 13µM*[quencher] | 0%
Cc1cccc2sc(N(CCCN(C)C)C(=O)c3sc4ccccc4c3Cl)nc12 | -16% | 32µM* | 5 | -15% | -21% | -7%
O=C(O)/C(=C/c1ccco1)c1ccccc1 | -11% | 22µM* | -6 | 1% | 0% | -6%
COc1ccc(N2C(=O)/C(=C3/C=CC=CN3C)SC2=S)cc1 | -4% | 50µM* | -4 | u | -5% | -3%
Cc1cccc(/C=C2\CCC(=C3SCCCS3)C2=O)c1 | -5% | -15% | 0 | 1.4µM* | -22% | -3%
CC1=C(C)/C(=N\OC(=O)/C=C/c2ccccc2)C=CC1=O | u | 9% | x | 13µM* | -21% | 0%
Cc1[nH]c2ccccc2c1C(c1ccccn1)N1CCC(C(N)=O)CC1 (centres undefined) | -2% | 63µM* | -4 | u | u | u
Cc1ccc(NS(=O)(=O)c2ccc(-c3cc(C)no3)cc2)c(Br)c1 | 1% | x | x | -4% | -24% | x
O=C(Nc1ccc2nsnc2c1)N1CCCCCC1 | 10% | 1% | -11 | -10% | 0% | u
Cc1[nH]nc2c1C(c1ccc(-c3ccc(Cl)cc3)o1)C(C#N)=C(N)O2 (centres undefined) | -9% | -18% | 1 | 10µM* | u | -25%
Cc1cc(NC(=O)CN2CCN(c3ccc(O)cc3)CC2)no1 | 0% | 79µM* | x | -15% | -12% | u
Cc1cc(C)n2nc(SCC(=O)N/N=C/c3ccccn3)nc2n1 | -3% | 56µM* | 1 | -10% | 3% | u
CCCN(CCC)CCCNC(=O)c1cc2c(=O)oc3ccc(C)cc3c2s1 | -2% | x | x | 8% | -4% | x
CCC(=O)c1ccc2c(c1)N(CCCN1CCN(CCO)CC1)c1ccccc1S2 | x | 79µM* | x | x | x | x
CCNC(=O)c1ccc(CSc2ccc(Cl)cc2)cc1 | -8% | 18% | 1 | u | -2% | 5%
N#CC1=C(SCC(=O)c2ccc(Cl)cc2)NC2=C(C(=O)CCC2)C1c1ccco1 (centres undefined) | -14% | 45µM* | -1 | u | u | -4%
CCOc1ccc(C(=S)NC2CCCCC2)cc1 | -1% | 6% | 1 | u | -18% | 5%
COc1cc(C(=O)OCC(=O)c2c[nH]c3ccccc23)ccc1OCC(=O)N1CCOCC1 | 0% | 1% | 4 | u | u | 0%
SMILES | Tau fibril FP | Sfp inh | Coupling enz | Tau ThT inhib | Tau fluor counter | JMJD2E inh
Cc1noc(C)c1-c1nc(N(C)C)c2ccccc2n1 | x | -23% | 1 | x | x | x
Cc1ccc(-c2nc(N=Nc3ccc(O)cc3)n[nH]2)cc1 | -2% | 5% | -8 | 2.5µM* | -27% | -2%
Nc1ccccc1SC1CC(=O)N(c2ccc3c(c2)OCO3)C1=O (centres undefined) | -3% | 7% | -13 | x | u | 2%
O=c1[nH]c(Nc2ccc(F)cc2)cc2ccccc12 | -14% | -27% | -34* | u | u | u
C=CCc1cc(C)ccc1OCCOCCN1CCN(C)CC1 | x | 79µM* | 3 | x | x | x
Cc1ccc(C(=O)N/C(=C/c2ccco2)C(=O)Nc2cccc(C(=O)O)c2)cc1 | x | 45µM* | -1 | x | x | x
O=C(CNS(=O)(=O)c1cccs1)N1CCN(c2cccc(C(F)(F)F)c2)CC1 | 7% | x | x | -11% | -21% | x
CC(C)=CCC[C@](C)(O)C1CC[C@]2(C)[C@@H]1CC[C@@H]1[C@@]3(C)CCC(=O)C(C)(C)[C@@H]3CC[C@]12C (some centres undefined) | x | 1% | 2 | x | x | x
CC(=O)C1=C(O)C=C2Oc3c(C(C)=O)c(O)c(C)c(O)c3C2(C)C1=O (centres undefined) | -11% | 9% | 10 | -8% | -18% | u
CCOC(=O)N1CCc2c(sc3c2C(=O)NC(c2cc(OC)c(OC)c(OC)c2)N3)C1 (centres undefined) | -7% | x | x | 16µM* | -25% | x
CCCNS(=O)(=O)c1ccc2nc(NC(=O)c3ccc(F)cc3)sc2c1 | u | x | x | 28µM* | -26% | x
CCOC(=O)c1c(N)sc(-c2ccccc2)c1C | 6% | u | 2 | 25µM* | u | -1%
CN1CCc2c(sc3c2C(=O)NC(c2ccc(OC(=O)c4ccccc4)cc2)N3)C1 (centres undefined) | u | x | x | 5.6µM* | -14% | x
COc1ccc2oc(=O)cc(CN3CCN(c4ccc(F)cc4)CC3)c2c1 | -16% | x | x | -13% | -24% | x
CSc1cnn(Cc2ccccc2)c(=O)c1SCc1ccccc1 | -1% | 3.2µM* | -4 | u | -18% | -1%
CCCCCCCCCCCCC/C=C/C(O)C(COP(=O)(O)OCCN)NC(=O)CCCCCCCCCCCCCCCCC (centres undefined) | x | -1% | 1 | x | x | x
CCCN(CCC)C(=O)c1ccc2c(=O)n(Cc3ccco3)c(=S)[nH]c2c1 | 0% | 13µM* | 0 | -15% | -3% | -23%
O=c1ccc2[n+]([O-])c3ccc(O)cc3oc-2c1 | 32% | u | 1 | 13µM* | 2µM*[fluorescent] | u
Cn1c(C(=O)N2CCOCC2)cc2c(=O)n3ccccc3nc21 | x | 10% | x | x | x | x
O=C1C2C3C=CC(C3=C(c3ccccc3)c3ccccc3)C2C(=O)N1Cc1ccccc1 (centres undefined) | -2% | 50µM* | 0 | 1% | 1% | 3%
CCCCC/C=C\C/C=C\C/C=C\C=C\C(=O)CCCC(=O)O | 0% | 13% | 1 | -4% | -5% | 7%
